In PubChem BioAssay AID504848 (National Center for Advancing Translational Sciences (NCATS), 2011):
In all, about 2,300 compounds went through this assay and about 1,400 (61%) were called active. About 29% were inconclusive and are not listed. The call rests on the fitted dose curve; in most records, active means well fitted inhibition curve with a large enough effect; inconclusive means small, poorly fitted or top-dose-only effect, or effect the other way; inactive means no such curve, though single readings can be large or run the other way. The set was probably picked from earlier hits. Some of the results follow.

assay: Confirmation screen for delayed death inhibitors of the malarial parasite plastid, 96 hour incubation; further: nearly all actives have a fitted effect of over 60% in size; details: P. falciparum luciferase growth in erythrocytes; series mostly up to 28.7 µM
Method in brief: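 Erythrocytes infected with luciferase-expressing P. falciparum (2% hematocrit, 0.1% parasitemia final) in RPMI 1640 with 0.5% Albumax, exposed to compounds 96 h at 37 C, 5% CO2. Growth inhibition read as decreased luciferase luminescence.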
Potency means the concentration at half of the fitted maximal effect.

Compound	Potency
O=C(c1ccc(S(=O)(=O)Cc2ccccc2Cl)c([N+](=O)[O-])c1)N1CCOCC1	3.98 µM (active)
CC(=O)Nc1nc2ccccc2n1Cc1ccc(C)cc1	5.62 µM (active)
CC1CCN(C(=O)Cn2c(=O)oc3cc(S(=O)(=O)N4CCCCC4)ccc32)CC1	12.6 µM (active)
CCOC(=O)C(C)Sc1cc(CS(=O)(=O)c2ccccc2)nc(-c2ccccc2)n1 (configuration not stated)	12.6 µM (active)
COc1ccc(-c2cc(-c3ccccc3)nc(SC(C)C(=O)O)c2C#N)cc1 (configuration not stated)	10 µM (active)
CCCCCCCOc1ccc(C2(C)NC(=O)NC2=O)cc1 (configuration not stated)	8.91 µM (active)
COc1cc(C(=O)NCc2ccncc2)cc(Br)c1OCc1ccccc1	8.91 µM (active)
CCCCn1c(C2CCCCC2)nc2cc3[nH]c(=O)c(C(C)C)nc3cc21	11.2 µM (active)
O=C(c1ccc(CS(=O)c2ccccc2Cl)o1)N1CCCCCC1 (configuration not stated)	5.62 µM (active)
COC(=O)c1ccc(NC(=O)c2cccc(NC(=O)c3ccccc3)c2)cc1	7.94 µM (active)
CCO[C@H]1OC(C(=O)N2CCN(Cc3ccc4c(c3)OCO4)CC2)=C[C@@H](c2ccc(C(F)(F)F)cc2)[C@@H]1CCCO	2 µM (active)
O=C(CN1CCOCC1)NNc1c2ccccc2nc2ccccc12	12.6 µM (active)
Nc1c(C(=O)CSc2nc3ccccc3o2)c(=O)[nH]c(=O)n1C1CC1	12.6 µM (active)
CN(CCC#N)C(=O)COC(=O)c1ccc2[nH]c3c(c2c1)CCCC3	inactive
COc1ccc(-c2cc(C)no2)cc1S(=O)(=O)Nc1cccc(CN2CCCC2)c1	12.6 µM (active)
Cn1nnnc1Sc1ncnc2scc(-c3cccc(S(C)(=O)=O)c3)c12	12.6 µM (active)
O=C(CCN1CCN(S(=O)(=O)c2cccc([N+](=O)[O-])c2)CC1)Nc1ccccc1F	10 µM (active)
CCN(CC)c1ccc(/C=N/Nc2nc3ccccc3[nH]2)cc1	2.51 µM (active)
Cc1ccc(C)c(-c2nnc(OCC(=O)Nc3cc(C)on3)c3ccccc23)c1	12.6 µM (active)

Compound	Potency
CC(=O)N1CCc2cc(S(=O)(=O)N3CC(C)CC(C)C3)ccc21 (configuration not stated)	8.91 µM (active)
Cc1ccc(-c2nnc(SCC(=O)N/N=C/c3cccs3)n2-c2ccc(C)cc2)cc1	10 µM (active)
CCNc1nc(NCC)n2c(SCC(=O)Nc3ccccc3F)nnc2n1	11.2 µM (active)
Cc1ccc(S(=O)(=O)N2CCN(C(=O)CCc3c[nH]c4ccccc34)CC2)c(C)c1	14.1 µM (active)
NNc1nc(-c2ccccc2Cl)c2cc(Br)ccc2n1	11.2 µM (active)
O=C1c2cc(F)ccc2-n2c1nc1ccccc1c2=O	0.158 µM (active)
COc1ccccc1NC(=O)c1oc2ccccc2c1NC(=O)C1CC1	7.94 µM (active)
CC(=O)N1/C(=C/c2ccc(N(C)C)cc2)C(=O)c2ccccc21	0.282 µM (active)
O=C(N/N=C/c1cccn1-c1ccc([N+](=O)[O-])cc1)c1cccnc1	11.2 µM (active)
COc1ccc(OC)c(-c2nc(C(=O)NC3CCN(Cc4ccccc4)CC3)cc3c2[nH]c2ccccc23)c1	4.47 µM (active)
COCCn1c(SCC(=O)Nc2ccccc2F)nc2c(c1=O)SCC2	inactive
O=C(NCc1ccccc1)C(c1cccnc1)N(C(=O)c1ccccn1)c1ccccc1F (configuration not stated)	inactive
COc1cccc(F)c1C(C[N+](=O)[O-])c1c(N)n(C)c(=O)n(C)c1=O (configuration not stated)	3.98 µM (active)
CCCCCn1c(=O)c2ccccc2n2c(CCl)nnc12	6.31 µM (active)
COc1ccc(/C=C2\CCc3ccccc3C2=O)cc1CN1CCOCC1	15.8 µM (active)
COc1ccccc1N1CC(O)=C(c2nc3ccccc3s2)C1=N	11.2 µM (active)
CCO[C@H]1OC(C(=O)N2CCN(Cc3ccccc3)CC2)=C[C@@H](c2ccc(C(F)(F)F)cc2)[C@@H]1CCCO	3.16 µM (active)
CN1C(=O)c2ccccc2N(C)C1c1cccc(O)c1 (configuration not stated)	15.8 µM (active)
CN(C)C1(CNC(=O)C2CCC(=O)N(Cc3ccc(Cl)cc3)C2)CCCCC1 (configuration not stated)	5.62 µM (active)

Compound	Potency
O=C(CSc1nc2nn(-c3ccccc3)c(=O)c-2c2n1CCCCC2)c1ccc(O)c(O)c1	11.2 µM (active)
CCCSc1ccc(-c2nn(-c3ccccc3)cc2/C=C(/C#N)C(=O)NCCCOC)cc1	4.47 µM (active)
CCC(=O)Nc1ccc2c(c1)ncn2-c1ccccc1OC	11.2 µM (active)
CCCC(=O)N=C1SC2CS(=O)(=O)CC2N1c1ccc(CC)cc1 (configuration not stated)	14.1 µM (active)
O=C(NCc1ccc2[nH]c3c(c2c1)CCCC3)c1ccc(S(=O)(=O)N2CCCC2)cc1	12.6 µM (active)
CCCN(CCC)c1ccc(CC(=O)NC(C)Cc2ccccc2)cc1 (configuration not stated)	12.6 µM (active)
O=C(C=C=Nc1ccccc1)C(=O)N=C=Cc1ccccc1	7.94 µM (active)
CC(=O)c1cccc(NC(=O)CSc2ccc(-c3sc(C)nc3C)nn2)c1	12.6 µM (active)
CC1CCCN(c2ccc(F)cc2N)C1 (configuration not stated)	8.91 µM (active)
CCN1CCCC1CNC(=O)c1ccc2c(c1)N(Cc1ccccc1F)C(=O)c1ccccc1S2(=O)=O (configuration not stated)	2 µM (active)
CC1=Nc2cc(C(=O)N3CCCC3)ccc2Sc2ccc(C)cc21	0.891 µM (active)
Cc1cccc(N(Cc2ccccc2)C(=O)CSC(C)C(=O)Nc2cc(C)on2)c1 (configuration not stated)	8.91 µM (active)
Cc1ccc(-c2nnc(N3CCOCC3)c3ccccc23)cc1S(=O)(=O)NCC1CCCO1 (configuration not stated)	2.51 µM (active)
Cc1ccc(NC(=O)CSc2nc3ccccc3c(=O)n2CCCN2CCCCC2)cc1Cl	6.31 µM (active)
CCOc1ccc(/C=C2\SC(=S)N(C(C(=O)O)c3ccccc3)C2=O)cc1OC (configuration not stated)	inactive
O=C(N/N=C/C(Cl)=C\c1ccccc1)c1cccs1	4.47 µM (active)
O=C(COc1ccc(Cl)cc1)Nc1cc(S(=O)(=O)N2CCCCC2)ccc1N1CCCCC1	5.01 µM (active)
OC(c1cc(C(F)(F)F)nc2c(Cl)cc(Cl)cc12)C1CCCCN1 (configuration not stated)	0.0224 µM (active)
Cc1nn2c(Nc3ccccc3)c3c(nc2c1-c1ccccc1)CCC3	14.1 µM (active)
